Laboratory results: the supplement of paper PMC3342239
Structures can show the parent of a compound that is named as a salt.

Tested on: Saccharomyces cerevisiae
Experiment: fraction of cells in G1 phase (DNA content, flow cytometry); higher = more cells with unreplicated DNA (G1 delay)
Details: temperature: 30 C; YPD; JTY2953 pdr5 snq2 (sensitized); drug added to: cultures diluted from stationary phase; 6-7 h
Procedure, shortened: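 S. cerevisiae grown in YPD at 30°C was exposed to library drugs. In one setup, overnight sensitized JTY2953 cultures were diluted 1∶200, given a final 20 µg/ml and fixed after 6–7 h, while other runs dosed dividing JTY2953 with fixation 6 h later or BY4741 with fixation 4.33 h later. Cells were ethanol-fixed, stained with SYTOX Green and analysed by flow cytometry at 10,000 events. The G1 fraction is the area of the Dean-Jett-Fox G1 peak divided by the summed G1 and G2/M areas.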

Compound | fraction of cells in G1 phase
N=C(N)c1ccc(OCCCCCOc2ccc(C(=N)N)cc2)cc1 [Pentamidine] (58.7494 µM) | 0.521
COc1ccc(C(=O)NCc2ccc(OCCN(C)C)cc2)cc1OC [Itopride HCl] (55.7972 µM) | 0.501
C[C@H]1[C@H](OC(=O)CCC(=O)O)O[C@@H]2O[C@@]3(C)CC[C@H]4[C@H](C)CC[C@@H]1[C@@]24OO3 [Artesunate] (52.025 µM) | 0.556
CN/C(=N\c1ccc(C2=NNC(=O)CC2C)cc1)NC#N (configuration not stated) [Siguazodan] (70.3425 µM) | 0.493
CC#C[C@]1(O)CC[C@H]2[C@@H]3CCC4=CC(=O)CCC4=C3[C@@H](c3ccc(N(C)C)cc3)C[C@@]21C [Mifepristone] (46.5541 µM) | 0.469
COc1ccc2[nH]cc(CCNC(C)=O)c2c1 [Melatonin] (86.1012 µM) | 0.529
CCN(CC)CCCC(C)Nc1c2ccc(Cl)cc2nc2ccc(OC)cc12 (configuration not stated) [Quinacrine 2HCl dihydrate] (50.004 µM) | 0.529
CCOC(=O)c1cnc2c(cnn2CC)c1NN=C(C)C [Etazolate] (69.1229 µM) | 0.5
CCC(=O)O[C@@H](O[P@](=O)(CCCCc1ccccc1)CC(=O)N1C[C@H](C2CCCCC2)C[C@H]1C(=O)O)C(C)C [Fosinopril] (35.4813 µM) | 0.501
Cc1nc2n(c(=O)c1CCN1CCC(c3noc4cc(F)ccc34)CC1)CCCC2 [Risperidone] (48.7216 µM) | 0.472
COc1cc2ncnc(Nc3ccc(F)c(Cl)c3)c2cc1OCCCN1CCOCC1 [Gefitinib] (44.7514 µM) | 0.535
CN(CCOc1ccc(NS(C)(=O)=O)cc1)CCc1ccc(NS(C)(=O)=O)cc1 [Dofetilide] (45.2927 µM) | 0.551
COC(=O)c1ccc(=O)c2nc3c(=CO)c(O)cc(=O)c3[nH]c12 [Lomofungin] (63.6422 µM) | 0.495
CC(=O)Oc1ccccc1C(=O)O [Acetylsalicylic acid] (111.011 µM) | 0.49
CCOC(=O)C(C)(C)Oc1ccc(Cl)cc1 [Clofibrate] (82.4047 µM) | 0.552
CNCCC(Oc1ccccc1OC)c1ccccc1 (configuration not stated) [Nisoxetine HCl] (73.7022 µM) | 0.511
COC(=O)C1=C(C)NC(C)=C(C(=O)OCCN2CCN(C(c3ccccc3)c3ccccc3)CC2)C1c1cccc([N+](=O)[O-])c1 (configuration not stated) [Manidipine] (32.7484 µM) | 0.554
Cc1cc2c(OCC(CNC(C)(C)C)OC(=O)c3ccccc3)cccc2[nH]1 (configuration not stated) [Bopindolol malonate] (52.5636 µM) | 0.517
Nc1cc(-c2ccncc2)c[nH]c1=O [Amrinone] (106.838 µM) | 0.474

Compound | fraction of cells in G1 phase
Cc1[nH]c(=O)c(C#N)cc1-c1ccncc1 [Milrinone] (94.6857 µM) | 0.482
CC(C)[N+]1(C)[C@@H]2CC[C@H]1CC(OC(=O)C(CO)c1ccccc1)C2 (some centres not stated) [Ipratropium Br] (60.1563 µM) | 0.508
CNCCCC12CCC(c3ccccc31)c1ccccc12 [Maprotiline HCl] (72.0947 µM) | 0.475
CC(C(=O)O)c1ccc(-c2ccccc2)c(F)c1 (configuration not stated) [Flurbiprofen] (81.8773 µM) | 0.524
C[C@H]1O[C@@H](n2cc(F)c(=O)[nH]c2=O)[C@H](O)[C@@H]1O [Doxifluridine] (81.2358 µM) | 0.479
CCCCNc1cc(C(=O)O)cc(S(N)(=O)=O)c1Oc1ccccc1 [Bumetanide] (54.8812 µM) | 0.566
CC12CC3CC(C)(C1)CC(N)(C3)C2 [Memantine HCl] (111.54 µM) | 0.532
COc1cc(C(=O)NS(=O)(=O)c2ccccc2C)ccc1Cc1cn(C)c2ccc(NC(=O)OC3CCCC3)cc12 [Zafirlukast] (34.741 µM) | 0.509
CCOC(=O)[C@H](CCc1ccccc1)N[C@@H](C)C(=O)N1Cc2ccccc2C[C@H]1C(=O)O [Quinapril HCl] (45.6071 µM) | 0.482
C[C@H]1c2cccc(O)c2C(O)=C2C(=O)[C@]3(O)C(O)=C(C(N)=O)C(=O)[C@@H](N(C)C)[C@@H]3[C@@H](O)[C@@H]21 [Doxycycline HCl] (44.9999 µM) | 0.53
Cc1ncc([N+](=O)[O-])n1CC(C)O (configuration not stated) [Secnidazole] (108.001 µM) | 0.48
NC(=O)OCC(COC(N)=O)c1ccccc1 [Felbamate] (83.9631 µM) | 0.505
Cc1onc(-c2ccccc2)c1C(=O)N[C@@H]1C(=O)N2[C@@H]1SC(C)(C)[C@@H]2C(=O)O [Oxacillin sodium monohydrate] (49.9455 µM) | 0.486
C/C=C/c1ccc(OC)cc1 [Anethole, trans-] (134.947 µM) | 0.525
CC[C@H](C)C(=O)O[C@H]1C[C@H](O)C=C2C=C[C@H](C)[C@H](CC[C@@H]3C[C@@H](O)CC(=O)O3)[C@H]21 [Pravastatin lactone] (49.1976 µM) | 0.451
C=C(c1ccc(C(=O)O)cc1)c1cc2c(cc1C)C(C)(C)CCC2(C)C [Bexarotene] (57.3905 µM) | 0.546
CC[C@]1(O)C[C@@H]2CN(CCc3c([nH]c4ccccc34)[C@@](C(=O)OC)(c3cc4c(cc3OC)N(C)[C@H]3[C@@](O)(C(=O)OC)[C@H](OC(C)=O)[C@]5(CC)C=CCN6CC[C@]43[C@@H]65)C2)C1 [Vinblastine sulfate] (21.9998 µM) | 0.495
CCCSc1ccc2[nH]c(NC(=O)OC)nc2c1 [Albendazole] (75.3761 µM) | 0.475
